Compound activity deposited in PubChem by several laboratories.
KKLEB tox: cytotoxicity in KKLEB CF airway cells, primary screen, cytotoxicity control for CF NF-kB inhibitor project, cell-based, uHTS, fluorescence assay plates; 360,000 tested, 0.36% active; KKLEB CF airway cells viability, ATPlite luminescence, overnight; stronger effect = lower value; cells stimulated with P. aeruginosa culture filtrate; activity change (cytotoxicity), % at 5 µM;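 active = corrected activity change at or below -50% at 5 µM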
ABHD5-PLIN5 inh: ABHD5-PLIN5 interaction inhibitors, primary screen, cell lysate, split luciferase complementation, luminescence | Perilipin-5 (Homo sapiens) + 1-acylglycerol-3-phosphate O-acyltransferase ABHD5 (Homo … | inhibition, % at 4 µM | 360,000 tested, 0.78% active | Split G. princeps luciferase complementation, 4 h;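 active = inhibition above the mean inhibition across every tested compound plus 3 SD, cut at about 22% in these data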;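 note: 0% = DMSO only wells and the 100% control is not disclosed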
Target sequence (Q00G26 whole entry, looked up): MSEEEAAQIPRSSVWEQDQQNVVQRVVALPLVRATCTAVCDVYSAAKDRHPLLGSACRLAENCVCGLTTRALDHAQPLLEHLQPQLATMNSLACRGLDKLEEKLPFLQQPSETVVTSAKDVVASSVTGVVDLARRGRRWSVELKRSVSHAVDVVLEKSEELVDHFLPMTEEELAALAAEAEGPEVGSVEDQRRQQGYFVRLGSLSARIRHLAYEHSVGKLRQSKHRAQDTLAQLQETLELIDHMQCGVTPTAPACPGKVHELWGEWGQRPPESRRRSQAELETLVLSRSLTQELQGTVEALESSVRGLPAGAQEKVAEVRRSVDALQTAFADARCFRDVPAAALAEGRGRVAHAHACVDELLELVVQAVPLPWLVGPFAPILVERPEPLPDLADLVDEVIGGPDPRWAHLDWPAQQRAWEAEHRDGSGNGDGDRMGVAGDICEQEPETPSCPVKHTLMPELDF
Target sequence (Q8WTS1 whole entry, looked up): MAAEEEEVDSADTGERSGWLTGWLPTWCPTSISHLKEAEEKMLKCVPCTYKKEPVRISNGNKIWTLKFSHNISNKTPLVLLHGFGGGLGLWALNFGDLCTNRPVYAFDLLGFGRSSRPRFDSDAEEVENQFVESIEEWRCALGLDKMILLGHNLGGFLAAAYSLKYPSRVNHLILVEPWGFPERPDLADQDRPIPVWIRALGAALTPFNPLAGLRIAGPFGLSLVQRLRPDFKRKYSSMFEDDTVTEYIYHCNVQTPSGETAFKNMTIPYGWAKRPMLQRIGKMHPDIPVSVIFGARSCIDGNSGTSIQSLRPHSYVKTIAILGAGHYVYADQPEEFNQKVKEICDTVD
CF NFkB inh: inhibitors of PAF-induced NF-kB signaling, primary screen, cell-based, GFP fluorescence, uHTS; 360,000 tested, 0.86% active; KKLEB NF-kB-GFP reporter, GFP fluorescence overnight; inhibition, % at 5 µM;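 active = at least 50% inhibition at 5 µM, scaled per plate between neutral and stimulator controls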;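 note: PAF is a Pseudomonas aeruginosa culture filtrate used as stimulus; plate controls were PAF-stimulated DMSO wells for no effect and unstimulated DMSO wells for full effect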
Peg3 prom inh: Peg3 promoter-driven luciferase inhibitors, primary screen, cell-based, HeLa, luciferase luminescence. HeLa PEG-Prom luciferase reporter, overnight. inhibition, % at 20 µM. 360,000 tested, 1.7% active;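 active = inhibition of at least 50% at 20 µM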
TRPM1 prom inh: inhibitors of MITF-dependent TRPM1 promoter reporter, primary screen, cell-based, SK-MEL-5, single point, luciferase | inhibition, % at 12.5 µM | SK-MEL-5 TRPM1 promoter luciferase, 24 h | 330,000 tested, 0.83% active | AID 488899, 2010;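 active = mean inhibition across replicates of 60% or more, whatever share of single replicates reaches that level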
HIF-2a block: HIF-2a reporter inhibitors, primary screen, luminescence, 786-0 RCC cells; 360,000 tested, 0.72% active; inhibition, % at 18.8 µM; 786-0 RCC cells HIF-2a reporter, luciferase luminescence, overnight; AID 624352, 2012;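 active = inhibition of the luminescence signal of 40% or more relative to plate controls, in a single-dose primary screen at 18.75 µM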
The depositor's hits bear a star; ? = inconclusive; . = not tested or not shown. Compounds with a hit are over-represented: about 3% of the library has one in this group of screens.

SMILES	KKLEB tox	ABHD5-PLIN5 inh	CF NFkB inh	Peg3 prom inh	TRPM1 prom inh	HIF-2a block
COCCCn1c2nc3ccccc3nc2c2c(=O)n(Cc3ccc(Cl)cc3)cnc21	2	-2	-6	21	13	5
Cc1cccc(N2CCN(C(=O)c3ccc(CS(=O)(=O)c4ccccc4C)o3)CC2C)c1 (stereo unspecified)	-11	5	53*	52*	30	20
O=C(N/N=C/c1ccccn1)c1[nH]c2ccc([N+](=O)[O-])cc2c1-c1ccccc1	-12	1	-7	55*	10	-10
Cc1cc(Nc2nc3ccccc3nc2Cl)n(-c2ccc([N+](=O)[O-])cc2)n1	-19	0	41	53*	11	27
N=C(N)SCc1ccc(Cl)c2ccccc12	2	5	11	-6	-9	-13
CCN1CCN(C(c2cccnc2)c2c(NC(=O)c3ccco3)sc(C)c2C)CC1 (stereo unspecified)	-3	-7	-14	55*	22	-81
Cc1[nH]n(-c2ccccc2)c(=O)c1C(c1cccc([N+](=O)[O-])c1)c1c(C)[nH]n(-c2ccccc2)c1=O	3	-16	10	-2	6	15
CCC1(c2ccccc2)ON(c2c(Br)cccc2Br)C1=O (stereo unspecified)	7	1	24	73*	23	33
CN(c1ccccc1)S(=O)(=O)c1ccc(Cl)nc1	6	-1	-12	-1	-1	6
COc1ccccc1Cc1c(-c2ccco2)nc2cc(C)c(Br)c(C)n12	.	58*	.	.	.	8
FC(F)(F)c1cc(CO[C@@H]2CCCN[C@@H]2c2ccccc2)cc(C(F)(F)F)c1	4	4	12	72*	-2	-2
O=C(N/C(=C\c1ccccc1)C(=O)N1CCCCC1)c1ccco1	-11	5	6	5	-1	3
CCN(C(=O)CN1C(=O)S/C(=C\c2ccc(F)cc2)C1=O)C1CCS(=O)(=O)C1 (stereo unspecified)	-16	23*	-4	-60	-19	-93
O=C(CNC(=O)c1ccccc1)N/N=C/c1ccc([N+](=O)[O-])s1	0	-9	-5	-25	63*	-13
O=c1[nH]c(=O)n(-c2cc(Br)c(O)c(Br)c2)cc1Br	-2	7	-13	2	1	23
COc1cc(/C=N/NC(=O)c2cccc([N+](=O)[O-])c2)ccc1OCc1ccccc1	-20	-2	8	-55	-108	11
CC(=O)N1CCN(c2ccc(NC(=O)c3ccc(Br)o3)cc2Cl)CC1	8	2	-14	-52	16	-96
CCC1CCCCN1CCCNC(=O)c1ccc(/C=C2/Sc3ccccc3NC2=O)cc1 (stereo unspecified)	-3	18	6	99*	28	-33
O=C(Cn1ncc2c([nH]c3ccccc32)c1=O)Nc1ccc(CN2CCCCC2)cc1	-11	-2	1	73*	?	7
COc1ccc(/C=N/NC(=O)c2ccc(N(C)S(=O)(=O)c3ccccc3)cc2)cc1OC	-14	-5	-12	8	-11	12
Cc1ccc(C(=O)/C=C/c2ccc(-c3ccc(C)cc3)o2)cc1	0	14	2	74*	-1	20
O=C(CCl)N1c2ccccc2CCc2ccccc21	-14	4	22	25	75*	13
O=C(CSc1ccc(-c2ccco2)nn1)Nc1ccccc1F	-7	5	11	-22	-5	-44
O=C(c1ccc2c(c1)OCCO2)N1CCN(Cc2c(F)cccc2Cl)CC1	4	0	39	6	-3	-17
CN(C(=O)Nc1cccc(C(F)(F)F)c1)C1CCCCC1	5	-3	-1	-22	-28	-36
SMILES	KKLEB tox	ABHD5-PLIN5 inh	CF NFkB inh	Peg3 prom inh	TRPM1 prom inh	HIF-2a block
O=C(COC(=O)c1ccc([N+](=O)[O-])o1)Nc1cccc(S(=O)(=O)N2CCCCC2)c1	6	-3	11	7	0	13
Cc1ccc(S(=O)(=O)n2ccc3c(OCCOCCNCc4ccc(F)cc4)cccc32)cc1	-34	3	30	96*	32	25
CCCCC(=O)NC(c1cccs1)c1cc(Cl)c2cccnc2c1O (stereo unspecified)	-15	8	4	51*	45	7
COC(=O)c1cnc(Nc2nc(C(N)Cc3ccccc3)cs2)nc1C(F)(F)F (stereo unspecified)	-14	15	-4	52*	.	-15
CCOc1ccc(C(=O)Nc2nnc(NC(=S)Nc3ccccc3)s2)cc1	-23	-2	1	-60	-46	-112
COc1ccc(-c2nn(-c3ccccc3)cc2/C=N/Nc2ccc(S(N)(=O)=O)cc2[N+](=O)[O-])cc1OC	-66*	5	58*	27	18	10
N#C/C(=C\c1cc([N+](=O)[O-])c(N2CCOCC2)cc1N1CCOCC1)c1nc2ccccc2[nH]1	-4	0	-49	29	-18	-1
COc1cc(NC(=O)c2ccc(F)cc2)c(OC)cc1Cl	5	-2	-20	-16	15	-22
C/C(CC(=O)Nc1ccc(C)c(Cl)c1)=N\NC(=O)c1cccc(O)c1	-3	-2	2	5	-3	3
COc1ccc(C(=O)NC(=S)Nc2cc3oc4ccccc4c3cc2OC)cc1	-41	-7	33	5	-25	-3
CC(C)c1ccc(/C=C2\SC(=S)N(CCC(=O)N3CCCCC3CCO)C2=O)cc1 (stereo unspecified)	-18	-7	2	38	76*	86*
CC(=O)Oc1ccc2c(c1)C(=O)CCCCCC(=O)O2	10	5	-22	-16	.	3
O=C(NC(CSCc1ccccc1)C(=O)N/N=C/c1ccc(O)cc1O)c1ccc([N+](=O)[O-])cc1 (stereo unspecified)	13	-4	10	51*	70*	13
CC1=C(C(=O)Nc2cccc(C(=O)NC3CCCC(C)C3C)c2)SCCO1 (stereo unspecified)	-4	-6	6	-2	6	3
CCN(CC)c1ccc2c(cc1=O)[C@@H](NC)CCc1cc(OC)c(OC)c(OC)c1-2	-9	-13	42	-2	66*	7
COc1ccc(C2CC(c3ccc4ccccc4c3)=NN2C(=O)CNC2CCCCC2)cc1 (stereo unspecified)	-31	11	30	90*	-2	-104
CN1OC[C@@H]2CN(C(=O)CCc3ccccc3)[C@H](c3ccc(N4CCCCC4)cc3)C[C@@H]21	8	-6	-27	0	.	4
CCCCCCc1cc2cc(C(=O)Nc3cccc(OC)c3)c(=O)oc2cc1O	-63*	4	66*	30	35	8
